Laboratory results reported in PubChem BioAssay AID686978 (National Center for Advancing Translational Sciences (NCATS), 2013).
Where “and” joins values, the source holds several entries; their conditions need not be identical. Identical values can stand only once. Screen size: about 420,000 compounds; about 64,000 (15%) were called active. Another 27% or so got no clear call; they are omitted. Calls follow the shape of the dose curve; as a rule, active = well fitted inhibition curve with a large enough effect; inconclusive = small, poorly fitted or top-dose-only effect; inactive = flat fitted curve, though single readings scatter. These entries were drawn from the full list. A call without a number means that no potency is given here.

Assay: qHTS for Inhibitors of human tyrosyl-DNA phosphodiesterase 1 (TDP1): qHTS in cells in absence of CPT; also: nearly all actives have a fitted effect of over 55% in size
Conditions: DT40 Tdp1-/- hTDP1 cells, no CPT, ATP luminescence, 48 h; activity change, negative = growth inhibition: at 46.2 µM (top of the series)
How it was run: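 Growth kinetics read by CellTiter-Glo luminescence after ≥48 hr at 37 °C. Cells: DT40 Tdp1-/- stably carrying human TDP1, 400 per well, compound exposure in the absence of CPT (DMSO vehicle).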
Potency is read from the fitted curve at half-maximal effect.

| SMILES | Potency |
| --- | --- |
| CCN(CC(=O)NC1CCS(=O)(=O)C1)c1nc(-c2cccnc2)nc2ccccc12 (stereo not drawn) | inactive |
| CCOc1ccc(CN(Cc2ccco2)S(=O)(=O)c2ccc(-n3cnnn3)c(OC)c2)cc1 | 16.4 µM (active) |
| Cc1c(C(=O)c2cccc([N+](=O)[O-])c2)c2ccccn2c1CCC#N | inactive |
| COc1cc(C#Cc2ccc3cc(CCCO)oc(=O)c3c2)cc(OC)c1 | 1.03 µM (active) |
| O=C(CSc1nnc(-c2cccs2)n1-c1ccccc1)NCc1ccco1 | inactive |
| COCc1c(C(=O)NC2CCCCC2)cnn1-c1nccc(-c2ccccc2OC)n1 | inactive |
| Cc1cc(NC(=O)Nc2c[nH]c(=O)[nH]c2=O)ccc1Br | inactive |
| Cc1cccc(CC(=O)Nc2c3c(nn2-c2cccc(Cl)c2)CS(=O)C3)c1 (stereo not drawn) | inactive |
| COC(=O)c1sc2[nH]c(=S)n(N)c(=O)c2c1C | inactive |
| N#Cc1c(-c2ccc(Cl)cc2)c2c([nH]c1=S)CCCC2 | inactive |
| Cc1noc(COc2ccccc2OCC(O)CNC(C)(C)C)n1 (stereo not drawn) | inactive |
| O=C(O)c1ccc(NC(=O)c2cn(-c3ccccc3)nc2-c2ccc(Cl)cc2)cc1 | 16.4 µM (active) |
| Cc1ccc(C(CNC(=O)Nc2cccc(C)c2)N2CCN(C)CC2)cc1 (stereo not drawn) | inactive |
| Cc1[nH]c2ccccc2c1/C=N/NC(=O)CNC(=O)c1ccc2c(c1)OCO2 | inactive |
| Cc1ccccc1NC(=O)C1CCN(C(=O)NC2CCCCC2)CC1 | inactive |
| CCOC(=O)[C@@H]1[C@H]2COc3ccc(Br)cc3[C@H]2N2C(=O)N(c3ccc(C)cc3)C(=O)[C@@]12C | 20.6 µM (active) |
| O=C(OCCN=C1NS(=O)(=O)c2ccccc21)c1cccc([N+](=O)[O-])c1 | inactive |
| CN(C(=O)COC(=O)Cc1ccccc1[N+](=O)[O-])C1CCS(=O)(=O)C1 (stereo not drawn) | inactive |
| CC(C)(C)c1ccc(C(=O)NCc2ccco2)cc1 | inactive |
| Cc1cc(=O)oc2cc(NC(=O)C(C)Oc3ccccc3)ccc12 (stereo not drawn) | inactive |
| CC(=O)Oc1ccc(N(C(C)=O)S(=O)(=O)c2ccc3ccccc3c2)cc1Br | inactive |
| CCSc1ncc(Cl)c(C(=O)Nc2c(C(=O)c3ccccc3)oc3ccccc23)n1 | inactive |
| COc1ccc(S(=O)(=O)n2nc(C)c(S(=O)(=O)N3CCOCC3)c2C)cc1 | inactive |
| Cc1nn(C)c(C)c1Sc1ccccc1N | inactive |
| COc1ccc(N=C2SC(C(=O)Nc3ccc(F)cc3)CC(=O)N2C)cc1 (stereo not drawn) | inactive |
| O=C(Nc1ccccc1Cl)N1CCN(c2ccc3nncn3n2)CC1 | inactive |
| COc1ccc(-c2nn3c(-c4ccc(OC)cc4)nnc3c3ccccc23)cc1 | inactive |

| SMILES | Potency |
| --- | --- |
| COc1ccc(CCn2c(NCCCN3CCOCC3)nc3c2c(=O)[nH]c(=O)n3C)cc1 | inactive |
| CC(=O)NC(c1ccccc1)c1nc(-c2ccccc2C)cs1 (stereo not drawn) | inactive |
| Fc1ccc(CN2CCc3nc(Nc4ccccc4)ncc3C2)cc1F | 20.6 µM (active) |
| O=C(COC(=O)c1ccc(F)cc1F)Nc1ncccn1 | inactive |
| COC(=O)Nc1nc2ccc(Sc3ccccc3)cc2[nH]1 | 517 nM (active) and 286 nM (active) |
| CCC(C)c1ccc(NC(=O)COC(=O)C2CCCC2)cc1 (stereo not drawn) | inactive |
| CCc1c(C)nc2c(OC)cccc2c1Cl | inactive |
| CC1CCCCC1NC(=O)c1cc(=O)[nH]c2ccccc12 (stereo not drawn) | inactive |
| C[C@@H]1CN([C@@H](C)CO)S(=O)(=O)c2ccc(-c3ccc(C(=O)N(C)C)cc3)cc2O[C@@H]1CN(C)Cc1ccccc1C(=O)O | inactive |
| CCOC(=O)CCC(=O)OCC(=O)NC(C)C1CC2CCC1C2 (stereo not drawn) | inactive |
| CCCCCc1nnc(NC(=O)c2ccc(=O)n(C)n2)s1 | inactive |
| O=C1CC(Cc2ccccc2)C(=O)N1c1ccc(Cl)cn1 (stereo not drawn) | inactive |
| O=C(c1cccc([N+](=O)[O-])c1)N1CCN(Cc2ccccc2)CC1 | inactive |
| FC(F)(F)c1nc(-c2ccccc2)ncc1-c1nnnn1-c1ccccc1 | 16.4 µM (active) |
| O=C(NCc1ccco1)/C(=C/c1ccco1)NC(=O)c1ccccc1 | inactive |
| CCc1ccc(C(CNc2nc(C(F)(F)F)nc3ccccc23)N(C)C)cc1 (stereo not drawn) | 18.4 µM (active) |
| COc1cccc(CNc2nc3nc4c(c(=O)n3[nH]2)CCC4)c1 | inactive |
| OCCN1CCN(CCO)C1=S | inactive |
| COc1cccc(NC(=S)NCc2ccco2)c1 | inactive |
| COc1ccc(CCNC(=O)Cn2c(=O)n(CC3CCCO3)c(=O)c3ccccc32)cc1OC (stereo not drawn) | inactive |
| CCOC(=O)c1cc2c(=O)n3ccccc3nc2n(CC(C)C)c1=NC(=O)c1c(-c2c(F)cccc2Cl)noc1C | 5.8 µM (active) |
| CNC[C@@H]1Oc2c(NS(C)(=O)=O)cccc2C(=O)N([C@@H](C)CO)C[C@H]1C | inactive |
| O=C(NCc1ccccc1)C1CNCC(C(=O)NCc2ccccc2)C1 (stereo not drawn) | inactive |
| O=C(Nc1ccc2c(c1)OCO2)c1cc(-c2cccc(Cl)c2)on1 | inactive |
| Cc1ccccc1CN1C[C@@H]2C[C@@H](c3ccc4nsnc4c3)N3CCC[C@@]23C1=O | 20.6 µM (active) |
| CCCc1[nH]nc2c1C(C1CC=CCC1)C(C#N)=C(N)O2 (stereo not drawn) | 13 µM (active) |
